Bioassay records (PubChem)
Only a selection was taken, and hits are over-represented in it overall.
ROS inducer: cancer cell ROS induction | U2OS ROS induction, H2DCF-DA fluorescence | ROS induction (% of piperlongumine), % at 10 µM | 2% of 46,000 active; in the data active = ROS induction above about 79%, passing the limit was not always enough; inconclusive = no clear call, values can overlap the other calls;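 also: 0% = DMSO vehicle median and 100% = reference compound median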
YB-1 expression: YB-1 expression inhibition. U2OS, qRT-PCR YB-1 vs CDIP delta delta Cp, 16 h; hits give high values; zero = DMSO, each unit about twofold. delta delta Cp (YB-1 minus CDIP) (no concentration beside the values). 0.37% of 30,000 active. AID 434959;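 active = delta delta Cp rounded down to an integer at or above 3, about 3 SD of DMSO wells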;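 also: higher means less YB-1 transcript or more CDIP transcript relative to DMSO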
NOMO-1 viab: STK33 inhibitor candidate reducing NOMO-1 cell viability; 7.5% of 37,000 active; inhibition, % (test concentration not listed); NOMO-1 AML viability, CellTiter-Glo luminescence, 72 h; in the data active = inhibition above about 80%; inconclusive = no clear call, values can overlap the other calls
PD-1 reverse act: reversal of PD-1 mediated T-cell inhibition | primary human CD4 T cells, PD-L1 beads, CellTiter-Glo 96 h | activation, % (no concentration beside the values) | 29,000 tested, under 10 active; call rule not given here;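 also: 0% = median vehicle wells and 100% = positive control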
The depositor's hits bear a star; ? = inconclusive; · = no result shown.

SMILES	ROS inducer	YB-1 expression	NOMO-1 viab	PD-1 reverse act
Cc1nc(-c2ccccc2)sc1C(=O)C1C(=O)C(=O)N(CCCN2CCOCC2)C1c1cccs1 (configuration not stated)	115*	·	2	2
CC(C)(C)Nc1cccccc1=NCc1ccccc1	13	0.36	92*	-3
CCN(CC)C(=O)[n+]1ccc(OC)cc1	21	-0.11	61	-1
CC(C)c1ccc(N2C=Nc3ccc(C(C)C)cc3C2)cc1	58	-0.18	115*	-2
COc1ccc(CN(C)C[C@@H]2OCCCC[C@@H](C)Oc3ccc(NC(=O)Nc4ccc(F)cc4)cc3C(=O)N([C@H](C)CO)C[C@@H]2C)cc1	119*	0.35	12	·
CC1(C)CC[C@@]2(C(=O)O[C@@H]3O[C@H](CO)[C@@H](O)[C@H](O)[C@H]3O)C(C1)C1=CCC3[C@@]4(C)CC[C@@H](O[C@@H]5O[C@H](C(=O)O)[C@@H](O[C@@H]6OC[C@@H](O)[C@H](O)[C@H]6O)[C@H](O[C@@H]6OC[C@](O)(CO)[C@H]6O)[C@H]5O)C(C)(C)C4CC[C@@]3(C)[C@]1(C)C[C@H]2O (some centres not stated)	1	-0.15	5	-1
C[C@H]1CN([C@@H](C)CO)C(=O)Cc2cc(NC(=O)Nc3ccc(C(F)(F)F)cc3)ccc2O[C@H]1CN(C)Cc1ccc(Cl)c(Cl)c1	21	-0.038	136*	-17
CCOc1ccccc1NC(=O)CSc1ncnc2sc(C)c(C)c12	20	·	-3	-3
COc1ccc(CN(C)C[C@H]2Oc3c(NC(=O)Nc4ccc(C(F)(F)F)cc4)cccc3C(=O)N([C@H](C)CO)C[C@H]2C)cc1	33	1.3	95*	-5
C[C@H](CO)N1C[C@H](C)[C@H](CN(C)Cc2ccc(-c3ccccc3)cc2)Oc2c(NC(=O)Nc3ccc4c(c3)OCO4)cccc2C1=O	34	-0.12	120*	-4
O=C(COc1cc(Cl)c(Cl)cc1Cl)Nc1ncn[nH]1	-4	·	1	0
C=CCN1C(=O)/C(=C/c2cn(C(C)CC)c3ccccc23)C(=O)NC1=S (configuration not stated)	65	-0.29	132*	-3
CCCCCCCCC#CC#C/C=C/CCCC(=O)O	2	0.44	·	·
CC(C)NC(=O)Nc1cccc2c1O[C@@H](CN(C)Cc1ccc(Cl)c(Cl)c1)[C@@H](C)CN([C@H](C)CO)C2=O	4	-0.43	41	0
O=C(Nc1ccccc1Cl)c1cc2ccccc2cc1O	23	-0.35	132*	-4
O=C(CSC1CC(=O)N(c2ccc(I)cc2)C1=O)Nc1cccc(F)c1 (configuration not stated)	0	·	-19	-1
O=C1OC2(CCCC2)OC(=O)C1=Cc1c[nH]c2ccccc12	14	·	·	·
CCCCc1ccc(-c2csc(NC(=O)c3ccccc3[N+](=O)[O-])c2C(N)=O)cc1	13	·	43	-8
C[C@H]1CN([C@@H](C)CO)C(=O)c2cc(NC(=O)Nc3cccc4ccccc34)ccc2O[C@H]1CN(C)Cc1ccncc1	7	0.09	108*	-3
Cc1ccc(S(=O)(=O)N(C)C[C@H]2Oc3ccc(NC(=O)Nc4ccc(F)cc4)cc3CC(=O)N([C@@H](C)CO)C[C@H]2C)cc1	24	0.09	44	-2
COc1ccc(S(=O)(=O)Nc2ccc3c(c2)CC(=O)N([C@H](C)CO)C[C@@H](C)[C@H](CN(C)Cc2ccccc2)O3)cc1	3	0.13	-10	2
COc1ccc([Si](C)(C)[C@@H]2[C@@H](CCO)O[C@]3(C(=O)N(Cc4ccccc4)c4ccc(NC(C)=O)cc43)[C@H]2C)cc1	67	0.45	·	·
CCn1c(SCC(=O)Nc2ccccc2)nc2ccc(I)cc2c1=O	109*	·	15	-1
COc1cc(NC(=O)CCCN2C(=O)c3ccccc3C2=O)cc(OC)c1	-6	·	3	1
Cc1ccc(NC(=O)COc2ccc3ccccc3c2Br)c([N+](=O)[O-])c1	-29	·	-2	2
SMILES	ROS inducer	YB-1 expression	NOMO-1 viab	PD-1 reverse act
C[C@H]1CN([C@@H](C)CO)C(=O)c2cccc(NC(=O)C3CC3)c2O[C@@H]1CN(C)Cc1ccc(Oc2ccccc2)cc1	94*	0.0039	75	·
Cc1ccc(S(=O)(=O)N(C)C[C@H]2Oc3ccc(NC(=O)Nc4ccc(C(F)(F)F)cc4)cc3CC(=O)N([C@@H](C)CO)C[C@H]2C)cc1	36	0.4	111*	-4
COc1ccc(S(=O)(=O)Nc2ccc3c(c2)C(=O)N([C@H](C)CO)C[C@@H](C)[C@H](CN(C)Cc2ccc(-c4ccccc4)cc2)O3)cc1	14	·	17	2
C[C@H](CO)N1C[C@H](C)[C@H](CN(C)C(=O)Nc2ccccc2)Oc2ncc(C#Cc3ccc(F)cc3)cc2C1=O	132*	-0.51	·	·
CCOc1ccc2nc(SCC(=O)Nc3ccc(Cl)cc3)[nH]c2c1	5	·	39	-6
O=C(NC1CCCCC1)c1ccc(Cn2c(=S)[nH]c3ccccc3c2=O)cc1	-3	·	·	·
C[C@@H]1CN([C@H](C)CO)C(=O)Cc2cc(NC(=O)CCCCCC(=O)Nc3ccccc3N)ccc2O[C@H]1CN(C)Cc1ccncc1	24	-0.08	-4	2
C[C@H](CO)N1C[C@H](C)[C@@H](CN(C)Cc2ccc(C(F)(F)F)cc2)Oc2c(NC(=O)c3nc4ccccc4s3)cccc2C1=O	17	-0.12	106*	-3
COc1ccc(C(OC(=O)c2ccccc2)c2nccc3ccccc23)cc1 (configuration not stated)	4	-0.077	105*	-1
CCOc1ccc2nc(SCC(=O)N3CCOCC3)sc2c1	1	·	·	·
Cc1oc(-c2ccccc2)nc1CSc1nncn2c1cc1occc12	-3	·	·	·
O=C(NO)c1cccc(C(=O)N/N=C/c2ccncc2Br)c1	-7	-0.17	·	·
CS(=O)(=O)N(CC(=O)NC1CCCCCC1)c1ccc(F)cc1	7	·	4	0
N#C/C(N)=C(\C#N)N=Cc1ccc(C#N)cc1	3	·	·	·
Cc1ccc(NC(=O)CN(c2cc(Cl)c(Cl)cc2Cl)S(C)(=O)=O)cc1Cl	13	·	84*	0
O=C(CSc1ccc(F)cc1Cl)C12CC3CC(CC(C3)C1)C2	10	7.2*	39	-1
Cc1cccc(-c2noc(CN(C(=O)c3ccc([N+](=O)[O-])c(C)c3)C(C)C)n2)c1	17	·	132*	-10
C[C@H](CO)N1C[C@H](C)[C@H](CN(C)Cc2ccc3c(c2)OCO3)Oc2ccc(NC(=O)CCC(F)(F)F)cc2C1=O	8	0.11	92*	0
Cc1ccc(C(=O)Nc2ccccc2C(=O)N2CCCC2)cc1S(=O)(=O)N1CCOCC1	-12	·	-13	0
C[C@@H]1CN([C@H](C)CO)C(=O)c2cc(NS(=O)(=O)c3ccc(Cl)cc3)ccc2O[C@H]1CN(C)Cc1ccc(Cl)c(Cl)c1	45	-0.54	19	-2
CC(=O)c1c(C)n(-c2ccc(C)cc2)c2ccc(OC(=O)CN3C(=O)c4ccccc4C3=O)cc12	-4	·	30	-1
O=c1c2sccc2nc(SCc2ccccc2)n1CCc1ccccc1	28	·	·	·
